This is an account of results in PubChem BioAssay.

Each structure is given as a SMILES string. Active and inactive are the calls of the source.

A short description of assay [1]: anti-His antibody binders, primary screen, artefact control for SMM control protein annotation, biochemical, small-molecule microarray, 635 nm fluorescence (AID 1128).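 Further: score merges feature fluorescence with signal-to-noise for each printed compound spot.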 Particulars: anti-His Alexa647 antibody binding, higher = more signal.
The test system of assay [2] is Human papillomavirus type 1a E7 protein (residues 1-88). The assay is described as follows: HPV1a E7 small-molecule binders, primary screen, biochemical, small-molecule microarray, residues 1-88, 635 nm (AID 1129). Particulars: small-molecule microarray binding, fluorescence 635 nm; higher = more signal.
Assay [3] deals with Focal adhesion kinase 1 (Homo sapiens) (UniProt Q05397). The assay is described as follows: small-molecule microarray binders of FAK, primary screen, biochemical, 635/667 nm fluorescence, BSA, DTT (AID 1130).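 Further: composite of spot emission at 667 nm and signal to noise over triplicate slides.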 Conditions: PTK2 binding, 635 nm fluorescence, higher = more signal.
Chain of Focal adhesion kinase 1 (Homo sapiens) (Q05397 whole entry, looked up): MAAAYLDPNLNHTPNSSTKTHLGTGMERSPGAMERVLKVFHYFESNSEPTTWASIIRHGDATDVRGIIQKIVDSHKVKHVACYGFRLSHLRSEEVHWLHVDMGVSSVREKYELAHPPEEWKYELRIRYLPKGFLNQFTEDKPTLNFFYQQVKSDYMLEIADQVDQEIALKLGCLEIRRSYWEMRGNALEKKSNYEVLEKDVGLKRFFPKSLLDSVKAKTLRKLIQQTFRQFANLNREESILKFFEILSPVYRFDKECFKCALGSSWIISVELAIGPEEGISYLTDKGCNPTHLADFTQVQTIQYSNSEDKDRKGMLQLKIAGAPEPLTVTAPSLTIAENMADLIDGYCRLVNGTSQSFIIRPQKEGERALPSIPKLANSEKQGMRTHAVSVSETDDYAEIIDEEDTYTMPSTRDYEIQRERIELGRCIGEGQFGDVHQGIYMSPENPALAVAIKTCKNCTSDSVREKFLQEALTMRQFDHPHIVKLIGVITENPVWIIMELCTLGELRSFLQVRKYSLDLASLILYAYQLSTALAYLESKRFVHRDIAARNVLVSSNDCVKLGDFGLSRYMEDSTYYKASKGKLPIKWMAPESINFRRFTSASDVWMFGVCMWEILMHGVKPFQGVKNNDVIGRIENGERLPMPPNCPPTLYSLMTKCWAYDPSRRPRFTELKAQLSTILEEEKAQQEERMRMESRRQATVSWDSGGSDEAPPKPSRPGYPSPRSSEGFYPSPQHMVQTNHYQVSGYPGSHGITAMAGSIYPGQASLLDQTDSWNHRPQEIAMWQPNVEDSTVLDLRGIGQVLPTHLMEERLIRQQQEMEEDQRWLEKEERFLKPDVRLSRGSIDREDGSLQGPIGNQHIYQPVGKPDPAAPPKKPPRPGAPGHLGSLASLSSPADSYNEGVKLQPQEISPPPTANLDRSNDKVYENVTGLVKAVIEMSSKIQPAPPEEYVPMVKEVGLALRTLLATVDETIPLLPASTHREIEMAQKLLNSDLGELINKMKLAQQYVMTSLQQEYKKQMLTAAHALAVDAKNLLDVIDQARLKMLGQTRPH
For assay [4], the system named is Fibrinogen (Alexa647-labelled). The assay is described as follows: fibrinogen binders on compound microarrays, profiling panel, artefact control for SMM control-protein annotation, biochemical, small-molecule microarray, 635/667 nm fluorescence (AID 1131).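 Further: z-score merges 667 nm fluorescence with per-spot signal-to-noise over triplicate slides.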 Conditions: fibrinogen-A647 binding fluorescence, higher = more signal.
Assay [5] has as its target Follistatin (Homo sapiens) (UniProt P19883). As to the kind of experiment: follistatin binders on small-molecule microarrays, primary screen, biochemical, small-molecule microarray, 635/667 nm fluorescence (AID 1132). Particulars: FST binding, 635 nm fluorescence, higher = more signal.
Assay [6] concerns the target Fibroblast growth factor 2 (Homo sapiens) (UniProt P09038). As to the kind of experiment: FGF2 binders on small-molecule microarrays, primary screen, biochemical, small-molecule microarray, 635/667 nm fluorescence (AID 1133). Conditions: small-molecule microarray binding, FGF2, fluorescence 635/667; higher = more signal.
Assay [7] can be described thus: mitochondrial membrane potential change in A549 cells, profiling panel, cell-based, JC-1 fluorescence, basal, 24 h, 100 nL (AID 1138).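 Further: A549 lung adenocarcinoma cells under basal conditions with no added stimulus; test concentration not given here.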 Particulars: higher = more signal.
The subject of a further assay is Lefty1. As to the kind of experiment: Lefty1 binders on small-molecule microarrays, primary screen, biochemical, small-molecule microarray, 635/667 nm fluorescence (AID 1139). Conditions: small-molecule microarray binding, fluorescence 635/667; higher = more signal.
Assay [8] concerns wheat germ agglutinin (Triticum aestivum), Alexa647-labelled. The assay is described as follows: wheat germ agglutinin binders on compound microarrays, profiling panel, artefact control for SMM control-protein annotation, biochemical, small-molecule microarray, 635/667 nm fluorescence (AID 1140).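 Further: score merges 667 nm feature emission with signal to noise over triplicate slides.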 Particulars: WGA-A647 binding, 635 nm fluorescence, higher = more signal.
Assay [9] addresses Luciferin 4-monooxygenase (Photinus pyralis) (UniProt P08659). The assay is described as follows: firefly luciferase enzyme inhibitors, primary screen, biochemical, luminescence, purified enzyme, 2006 set (AID 1141).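 Further: cell-free assay with purified firefly luciferase at 100 ng per well in PBS; test concentration not given here.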 Conditions: SteadyGlo luminescence, 30 min, higher = more signal, called active from +8 up or from −8 down.

Chain of Fibroblast growth factor 2 (Homo sapiens) (P09038 whole entry, looked up): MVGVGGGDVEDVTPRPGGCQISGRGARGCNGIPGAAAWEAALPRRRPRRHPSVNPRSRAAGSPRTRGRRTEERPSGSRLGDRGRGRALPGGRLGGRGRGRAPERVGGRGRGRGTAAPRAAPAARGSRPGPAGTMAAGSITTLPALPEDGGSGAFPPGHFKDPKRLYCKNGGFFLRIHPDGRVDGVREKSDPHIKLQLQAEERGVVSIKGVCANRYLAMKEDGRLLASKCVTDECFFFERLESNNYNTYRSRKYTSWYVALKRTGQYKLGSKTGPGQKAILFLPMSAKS
Chain of Luciferin 4-monooxygenase (Photinus pyralis) (P08659 whole entry, looked up): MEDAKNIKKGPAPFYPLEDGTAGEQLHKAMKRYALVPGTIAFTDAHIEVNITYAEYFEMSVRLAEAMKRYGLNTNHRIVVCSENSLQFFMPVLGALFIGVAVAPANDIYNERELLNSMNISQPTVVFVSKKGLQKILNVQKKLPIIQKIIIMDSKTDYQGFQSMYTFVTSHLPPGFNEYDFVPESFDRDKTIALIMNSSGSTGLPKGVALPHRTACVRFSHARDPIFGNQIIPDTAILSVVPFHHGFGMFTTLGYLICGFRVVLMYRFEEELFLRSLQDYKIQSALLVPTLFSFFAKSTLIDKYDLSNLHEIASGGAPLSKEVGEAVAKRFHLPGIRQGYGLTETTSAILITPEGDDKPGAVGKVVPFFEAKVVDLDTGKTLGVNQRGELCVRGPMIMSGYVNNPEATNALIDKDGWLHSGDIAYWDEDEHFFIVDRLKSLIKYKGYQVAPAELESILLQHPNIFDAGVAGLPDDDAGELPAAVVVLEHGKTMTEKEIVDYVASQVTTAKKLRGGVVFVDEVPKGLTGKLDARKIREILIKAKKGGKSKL
Chain of Follistatin (Homo sapiens) (P19883 whole entry, looked up): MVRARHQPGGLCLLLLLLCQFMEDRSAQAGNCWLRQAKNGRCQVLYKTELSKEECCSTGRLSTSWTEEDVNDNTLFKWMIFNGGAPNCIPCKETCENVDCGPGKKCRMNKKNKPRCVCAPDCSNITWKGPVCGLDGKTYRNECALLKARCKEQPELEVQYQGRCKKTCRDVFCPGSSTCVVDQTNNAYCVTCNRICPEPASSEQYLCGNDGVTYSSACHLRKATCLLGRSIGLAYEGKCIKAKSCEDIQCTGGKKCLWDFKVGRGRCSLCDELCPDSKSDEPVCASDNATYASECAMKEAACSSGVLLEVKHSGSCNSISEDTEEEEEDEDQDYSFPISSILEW

Consider `O=C1C[C@@](C(=O)NCc2ccccc2)(c2ccc([N+](=O)[O-])cc2)[C@@H](c2ccc(CO)cc2)N1C1CCCCC1`, for which the composite z-score was found to be 1.25 in [1]; 1.15 in assay [2]; 1.02 in assay [3]; 0.955 in [4]; 1.12 in assay [5]; 1.05 in assay [6]. Besides, the composite z-score in the assay with Lefty1 is 0.294; in assay [8], 0.706. In addition, the z-score in assay [7] is 0.966; in assay [9] it was -0.238 (inactive).

On to `CCCCC(O)C1C=CC2C(=O)N(c3ccccc3)C(=O)C2N1Nc1ccc([N+](=O)[O-])cc1` (stereo not given), for which the composite z-score was 0.709 in [1]; 1.24 in assay [2]; 1.16 in assay [3]; 0.992 in assay [4]; 0.825 in assay [5]; -0.458 in assay [6]. The composite z-score in the assay with Lefty1 stood at 0.264; in assay [8], 0.68. In addition, the z-score in assay [7] was -0.52; in assay [9], 1.89 (inactive).

For the compound `Cc1ccc(F)cc1S(=O)(=O)N[C@H]1CCN(Cc2ccc(OC(C)C)cc2)C1`, the composite z-score in assay [1] is 0.6; in assay [2], -0.296; in assay [3], -0.198; in assay [4], -0.71; in [5], 0.855; in [6], 0.157. The composite z-score in the assay on Lefty1 was 1.1; in [8], -0.6. Also, the z-score in assay [7] was 1.3; in assay [9], -0.557 (inactive).

Take `COc1ccc([Si](C)(C)[C@H]2[C@H](CCO)O[C@@]3(C(=O)N(Cc4ccc(NC(=O)[C@H](C)O)cc4)c4ccccc43)[C@@H]2C)cc1`: the composite z-score was 1.4 in assay [1]; 1.23 in assay [2]; 0.382 in [3]; 0.68 in assay [4]; 0.728 in assay [5]; 0.634 in assay [6]. Besides, the composite z-score in the assay on Lefty1 turned out to be 0.568; in assay [8] it was 0.355. For the same compound, the z-score in assay [7] was -1.45; in assay [9], -0.234 (inactive).

Consider `CCCCCCc1nc(Cc2cc(OC)c(OC)c(OC)c2)cc2c1[Si](C(C)C)(C(C)C)O[C@H]2c1ccccc1`, for which the composite z-score was 0.0156 in assay [1]; 0.0994 in [2]; -0.148 in [3]; 0.146 in assay [4]; 0.571 in assay [5]; 0.675 in [6]. The composite z-score in the assay on Lefty1 is 0.845; in assay [8], -0.17. Further, the z-score was 0.216 in assay [7] and 0.555 (inactive) in assay [9].

For `CCOC(=O)C1=CCC(c2cc3ccccc3[nH]2)N(CCN2CC(C(=O)OCC)=CCC2c2cc3ccccc3[nH]2)C1` (stereo not given), the composite z-score in assay [1] amounted to 1.65; in assay [2], 1.22; in assay [3], 0.142; in assay [4], 0.974; in assay [5], 0.748; in assay [6], 0.0905. In addition, the composite z-score was found to be 0.24 with Lefty1 and 1 in assay [8]. Besides, the z-score in assay [7] was -1.43; in [9], 1.77 (inactive).

On to `C=CCNC(=O)[C@H]1[C@@H]2C(=O)O[C@@H](c3ccccc3)[C@@H](c3ccccc3)N2[C@@H](c2ccc(OCCO)cc2)[C@]12C(=O)Nc1ccc(C#CC3(O)CCCCCC3)cc12`, for which the composite z-score is 1.26 in [1]; 1.18 in [2]; 0.358 in assay [3]; 0.932 in [4]; 1.14 in [5]; 1.13 in assay [6]. For the same compound, the figures for the composite z-score (in the assay on Lefty1; in assay [8]) were 1.3 and 0.651, respectively. Moreover, the z-score is 0.38 in assay [7] and -1.96 (inactive) in assay [9].

Consider `COc1cc(OC)c(C(O)C2C=CC3C(=O)N(c4ccccc4)C(=O)C3N2Nc2ccc(C(C)C)cc2)cc1Br` (stereo not given), for which the composite z-score is -0.0881 in [1]; 1.21 in [2]; 0.441 in assay [3]; 0.885 in assay [4]; 0.806 in assay [5]; 0.0421 in [6]. Besides, the composite z-score was -0.112 in the assay with Lefty1 and 1.2 in assay [8]. Also, the values for the z-score in assay [7] and in assay [9] were 0.568 and -1.71 (inactive), respectively.

In the case of `C=C(CCCC)C(=O)CC[C@@H](OC(=O)c1ccccc1-c1ccccc1C(=O)O)c1ccccc1OCCO`, the composite z-score is 0.397 in [1]; 0.421 in [2]; -0.104 in assay [3]; 0.017 in assay [4]; 1.02 in [5]; 0.906 in [6]. Also, the composite z-score in the assay with Lefty1 is 1.2; in [8] it was -0.191. Besides, the z-score in assay [7] was 0.916; in assay [9], -1.31 (inactive).

For `CC(C)C(=C=CC[C@H](O)c1ccccc1OCCO)C[C@H](O)COCc1ccccc1`, the composite z-score is 1.12 in assay [1]; -0.141 in [2]; -0.27 in [3]; -0.513 in assay [4]; -0.0978 in assay [5]; 0.107 in [6]. Also, the figures for the composite z-score (in the assay with Lefty1; in assay [8]) were 0.346 and 0.133, respectively. For the same compound, the z-score is 0.742 in assay [7] and -0.961 (inactive) in [9].

Regarding `COCCOC(=O)N1C(=O)[C@@]2(c3cc(C#CCNC(N)=O)ccc31)[C@H](C(=O)Nc1nc3ccccc3s1)[C@H]1C(=O)O[C@H](c3ccccc3)[C@H](c3ccccc3)N1[C@@H]2c1ccccc1OCCO`, the composite z-score was -0.218 in assay [1]; 0.423 in [2]; 0.553 in assay [3]; 0.749 in [4]; 1.48 in assay [5]; 1.61 in [6]. Also, the composite z-score in the assay with Lefty1 was determined as 1.39; in [8], 0.489. For the same compound, the figures for the z-score in assay [7] and in assay [9] were -1.79 and -2.69 (inactive), respectively.
